# Only some compounds are listed: those with a hit (about 11% of all), similar ones and a draw of the others.
# PI5P4K alpha inh – blocks human PI5P4K alpha kinase activity; P48426; PI5P4Kalpha enzyme, ADP-Glo luminescence, 60 min; active compounds read low; max response, %; hit rate 1.2% among 330,000; AID 652105; active means max response of -50% or lower; inconclusive means between -30% and -50%; inactive means -30% or higher; further: value at the top dose of about 77 µM; on the % scale 0 is the no-effect control and ±100 the full control effect
#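 Controls without substrate or without enzyme flank wells where PI5P4Kalpha converts substrate using 5 microM ATP (final). Incubation lasts 60 minutes at room temperature; ADP formed is read by ADP-Glo luminescence.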
# JMJD2A Tudor – JMJD2A Tudor domain (human) inhibition. O75164. AlphaScreen JMJD2A-Tudor / H3K4me3 peptide binding. Potency, µM (highest dose often 114 µM), for inactives: at the top dose activity change, negative = inhibition, usual class: inhibitors. hit rate 4.4% among 390,000. AID 504339; further: potency means the concentration at half of the fitted maximal effect; on the % scale 0 is the no-effect control and ±100 the full control effect; nearly all actives have a fitted effect of over 50% in size
# BAZ2B block – inhibitors of human BAZ2B bromodomain | Potency, µM (highest dose often 114 µM), without a hit: top-dose activity change, negative = inhibition, most hits filed as inhibitors | AlphaScreen BAZ2B-H3K14Ac peptide displacement | hit rate 4.4% among 360,000 | Q9UIF8; further: potency means the concentration at half of the fitted maximal effect; on the % scale 0 is the no-effect control and ±100 the full control effect; nearly all actives have a fitted effect of over 60% in size
#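 Complex of BAZ2B and biotin-H3K14Ac (50 nM apiece) forms over 30 min at RT, then faces library compounds up to 110 uM for another 30 min; AlphaScreen beads added, 20 min dark incubation, luminescence read.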
# G9a block – inhibitors of human histone lysine methyltransferase G9a; Q96KQ7; G9a H3K9 monomethylation, AlphaScreen, 2 h; Potency, µM (top dose mostly 102 µM), inactives show at the highest dose activity, negative = inhibition, usual class: inhibitors; hit rate 8.8% among 350,000; further: potency means the concentration at half of the fitted maximal effect; on the % scale 0 is the no-effect control and ±100 the full control effect; nearly all actives have a fitted effect of over 75% in size
#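 Readings reflect AlphaScreen signal from monomethyl-H3K9 antibody detection. HMT at 20 nM; substrate b-H3K9 500 nM; cofactor SAM 20 uM; 2 h RT reaction; compounds tested as titrations in qHTS with 15 min preincubation.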
# L3MBTL1 block – blocks human L3MBTL1; Q9Y468; AlphaScreen L3MBTL1–H3K9me1 peptide binding; AID 485360; Potency, µM (titrated, usually from 57.1 µM), for inactives: at the highest dose activity, negative = inhibition, hits mostly inhibitors; hit rate 0.66% among 230,000; further: potency means the concentration at half of the fitted maximal effect; on the % scale 0 is the no-effect control and ±100 the full control effect; nearly all actives have a fitted effect of over 60% in size
#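 Displacement of a biotinylated histone H3(1-15) peptide monomethylated at Lys9 (75 nM) from L3MBTL1 (50 nM) was measured by AlphaScreen after a 30 min room-temperature compound incubation; cefsulodin titration served as intraplate control.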
# HP1b binding inh – inhibitors of HP1-beta chromodomain binding to methylated histone tails; AID 540317; AlphaScreen HP1-beta / biotin-H3K9me3 peptide binding; P83916; Potency, µM (titrated, usually from 114 µM), inactives show top-dose activity change, negative = inhibition, hits mostly inhibitors; hit rate 0.56% among 390,000; further: potency means the concentration at half of the fitted maximal effect; nearly all actives have a fitted effect of over 70% in size
#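 AlphaScreen: HP1-beta (50 nM) preformed 30 min with biotin-H3(1-18)K9me3 peptide (50 nM) in PBS pH 7.4, 0.01% Tween-20. Compound added for 30 min at RT, then streptavidin donor/nickel chelate acceptor beads (10 ug/mL) for 30 min.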
# The depositor's hits bear a star; ? = inconclusive; nt = no result shown; ! = not confirmed by another sample; [ ] = another dose, or the depositor's remark. Unless noted, the call rests on the fitted dose curve; in most records, active means well fitted inhibition curve with a large enough effect; inconclusive means small, poorly fitted or top-dose-only effect; inactive means no such curve, though single readings can be large or run the other way.
SMILES,PI5P4K alpha inh,JMJD2A Tudor,BAZ2B block,G9a block,L3MBTL1 block,HP1b binding inh
O=C(CSc1ncccn1)N/N=C/c1cccc(OC2CSC2)c1,-0.5,-12.9%,?,-26.1%,3.7%,23.5%
Cc1cc(C)c(NC(=O)C(C)n2nc(C)c3sc4ccccc4c3c2=O)c(C)c1 (configuration not stated),nt,-14.9%,-3.0%,10.4%[59 µM],nt,36.6%
CCOC(=O)Cc1nn(C)c(=O)c2ccccc12,nt,-1.8%,4.0%,-4.8%[59 µM],nt,6.5%
CC(N)(C(=O)O)c1cccc(CC(=O)O)c1 (configuration not stated),nt,nt,nt,19.0%[59 µM],nt,nt
O=C(NN=C1c2ccccc2-c2ccccc21)c1ccccn1,nt,?,50.1µM*,4.0%,-3.9%,11.2%
COc1ccc(-c2nc3cnc(N4CCOCC4)nc3n(-c3ccccc3)c2=O)cc1,nt,nt,nt,5.1%[0.501 µM],nt,nt
CC1CCN(c2nnc(-n3cccc3CNc3cccc(F)c3)s2)CC1,nt,-26.2%,-1.5%[57.1 µM],-8.0%[59 µM],nt,16.3%
O=C(NCc1ccccc1)c1nc[nH]c1C(=O)NCc1ccccc1,3.7,-9.9%,?,50.1µM*,-12.5%,46.7%
COc1ccc(CNS(=O)(=O)c2csc(C(N)=O)c2)cc1OC,-0.5,31.6µM*!,-8.1%,6.2%[59 µM],nt,25.9%
C#CCOCCOCCOCCNc1nc(N2CCN(C(=O)[C@H](C(C)C)n3cc(CCO)nn3)CC2)nc(N2CCN(C(=O)[C@H](Cc3ccc(O)cc3)n3cc(CCO)nn3)CC2)n1,1.6,-17.6%,nt,nt,nt,35.0%
CC(C)(O)C(=O)NNC(=S)NCc1ccco1,1.6,-3.6%,?,-30.2%,-3.6%[11.4 µM],46.9%
COc1ccc(CNS(=O)(=O)c2cc3c(cc2C)n(C)c(=O)c(=O)n3C)cc1,nt,-9.6%,2.4%,3.3%[59 µM],nt,9.5%
Cn1cc(CN(C(=O)Nc2ccccc2)C2CCCCC2)c2ccccc21,nt,?,nt,?,nt,-8.7%
COC(=O)/C(=N/Nc1ccccc1Cl)Sc1nnc(C(O)c2ccccc2)n1-c1ccccc1 (configuration not stated),-1.8,-17.8%,15.0%,44.7µM*,16.0%,30.2%
Cc1ccc(NC(=O)C2CCN(c3ncnc4sc(C)c(C)c34)CC2)cc1S(=O)(=O)N(C)C,-1.6,-13.8%,-0.9%,14.1µM*,-2.1%,6.6%
COc1ccc(-c2nc3c(c(SCC(=O)N4CCCCC4)n2)Cc2c(CO)cnc(C)c2O3)cc1,nt,-22.3%,?,?,nt,8.3%
CCn1cc(-c2n[nH]c(=S)n2-c2ccc(C)cc2Br)c(=O)c2ccc(C)nc21,-4.8,?,-5.2%,10µM*,2.2%,55.0%
CCn1nnc(NC(=O)c2ccc(C(C)(C)C)cc2)n1,-3.8,-7.6%[57.1 µM],39.0%,17.9%[59 µM],44.4%,63.2%
C=CCn1c(NCc2c[nH]c3ccccc23)nc2ccccc21,-4.7,?,-25.5%,-9.2%[59 µM],13.8%[11.4 µM],-2.3%
Cc1ccc(-c2csc(/C(C#N)=C(\O)CCl)n2)cc1,?,?,-28.9%,35.5µM*,nt,-2.3%
CCCn1c(N)c(C(=O)CSc2nc(C)nc3sc(C)c(C)c23)c(=O)[nH]c1=O,-17.6,-15.8%,-11.4%,22.4µM*,3.8%,29.9%
COC(=O)Cn1cc(/C=C/c2cc[n+](C)cc2)c2ccccc21,-6.5,?,44.7µM*,44.7µM*,-5.0%,11.2%
COc1ccccc1-n1ncc2c(=O)[nH]c(SCC(=O)Nc3ccc(Cl)cc3)nc21,nt,-25.3%,-7.3%,1.0%[59 µM],nt,-4.8%
Cc1nn(CCc2n[nH]c(=S)n2C2CCCCC2)c(C)c1Br,nt,79.4µM*,-6.7%[57.1 µM],2.51µM*,0.6%,34.7%
COc1ccc(NC(C)C(=O)Nc2cc(C(F)(F)F)ccc2N2CCOCC2)c(OC)c1 (configuration not stated),0.4,44.7µM*,31.6µM*,?,?,?
SMILES,PI5P4K alpha inh,JMJD2A Tudor,BAZ2B block,G9a block,L3MBTL1 block,HP1b binding inh
O=C(O)C1C2C=CC(C3CC23)C1C(=O)O (configuration not stated),nt,-19.2%,8.5%,-5.8%[59 µM],17.0%[11.4 µM],4.5%
COc1cccc(CNC(=O)c2cc(S(=O)(=O)N3CCCCCC3)cn2C)c1,nt,-13.7%,-15.3%,8.4%[59 µM],nt,10.8%[57 µM]
CCOc1ccc(N2C(=O)C3Sc4[nH]c(=O)sc4C(/C=C/c4ccccc4)C3C2=O)cc1 (configuration not stated),-25.2,39.8µM*,44.7µM*,11.2µM*,-19.3%,?
CCCc1ccc(S(=O)(=O)N2CCC(Oc3ccc(-n4cnnn4)cc3)CC2)cc1,nt,-18.2%,-35.4%,-19.5%[59 µM],nt,11.1%
Cn1cccc1C(=O)N1CCC2(CC1)CCN(C(c1ccccc1)c1ccccc1)CC2,nt,nt,nt,-1.6%[12.7 µM],nt,nt
COc1cc(/C=N/NC(=S)N/N=C/c2cc(OC)c(OC)c(OC)c2)cc(OC)c1OC,3.6,?,-23.2%,?,-11.3%,25.9%
O=C(/C=C\c1ccco1)c1ccc(NC(=O)c2ccco2)cc1,-56.4*,50.1µM*,44.7µM*,22.4µM*,11.2µM*,?
Fc1ccc(C(Nc2ccccn2)c2c[nH]c3ccccc23)cc1 (configuration not stated),8.7,?,-20.0%,39.8µM*,-22.7%,-11.3%
O=C(CN1C2CCC1CC(NC(=O)NC1CCCCC1)C2)NC1CC1 (configuration not stated),nt,-18.9%,8.7%,70.8µM*,3.8%,20.0%
COc1ccc(CNC(=O)/C=C/c2ccco2)cc1OC,-0.1,-4.6%,-11.7%,44.7µM*,nt,30.1%
Cc1nc2ccccn2c1/C(O)=C1\C(=O)C(=O)N(CCN(C)C)C1c1ccco1 (configuration not stated),6.9,-16.8%,-28.4%,?,5.8%,25.8%
Oc1c(C=NCc2ccccc2)sc2ccccc12,10.8,89.1µM*,?,?,-1.3%,?
CCOC(=O)c1n[nH]n2c1nc(=S)c1ccccc12,?,89.1µM*,-26.7%,10µM*,nt,13.1%
COc1ccc(N2CCN(Cc3nc4ccsc4c(=O)[nH]3)CC2)cc1,nt,56.2µM*,?,?,nt,7.3%
COc1ccc(C(=O)COC(=O)c2cccnc2Cl)c(OC)c1,-74.5*,-29.2%,50.1µM*,-29.0%,nt,6.0%
O=C1CC(c2ccccc2)c2c(n3ncnc3[nH]c2=O)N1 (configuration not stated),nt,-22.9%,-5.6%,-15.8%[59 µM],nt,34.5%
CN1C(=O)CC(Nc2cccc3cccc(N)c23)C1=O (configuration not stated),7.8,?,?,35.5µM*,-16.1%,0.8%
COc1ccc2[nH]c3c(C)c4ccncc4c(C)c3c2c1,?,-31.3%,?,39.8µM*,-0.8%,15.6%
S=C(Nc1ccccc1)N1CCc2ccccc21,-0.3,-24.7%,-6.2%,19.0%[0.501 µM],0.8%[2.29 µM],11.1%
O=C(CSc1ccc2c(c1)OCCO2)N1CCN(c2ccccc2O)CC1,-12.7,-25.3%,-24.7%,50.1µM*,?,9.7%
CCOc1ccc(CNC(=O)C2CCN(c3nnc(C)c4c(C)n(-c5ccc(C)cc5)nc34)CC2)cc1,-4.4,?,56.2µM*,22.4µM*,nt,26.2%
CCOC(=O)C1CCCN(CCC(=O)Nc2ccccc2)C1 (configuration not stated),-4.3,5.4%,-4.7%,?,nt,48.0%
C/C(=N\Nc1ccc(Cl)c(C(=O)O)c1)c1ccccn1,-3.0,5.1%[11.4 µM],-13.7%,nt,-4.5%,28.5%
COc1ccc(N2CCN(C(=O)NCc3ccc(C)cc3)CC2)cc1,1.7,-6.4%,-25.0%,39.8µM*,nt,15.9%

# Compound activity (PubChem BioAssay)
